{"source": "PubChem BioAssay AID2567", "about": "(National Center for Advancing Translational Sciences (NCATS), 2010)", "note": "Results filed as inconclusive are left out. A number with no mark means an inactive call. Activity calls are given as the source filed them. Calls come from the whole dose curve; as a rule, active = well fitted antagonist curve with a large enough effect in the main read-out, with a control signal flat; inconclusive = small, poorly fitted or top-dose-only effect; inactive = no such curve, though single readings can be large or run the other way.", "data": [{"molecular_target": "Neuropeptide S receptor (Homo sapiens) (UniProt Q6W5P4)", "sequence (Q6W5P4 whole entry, looked up)": "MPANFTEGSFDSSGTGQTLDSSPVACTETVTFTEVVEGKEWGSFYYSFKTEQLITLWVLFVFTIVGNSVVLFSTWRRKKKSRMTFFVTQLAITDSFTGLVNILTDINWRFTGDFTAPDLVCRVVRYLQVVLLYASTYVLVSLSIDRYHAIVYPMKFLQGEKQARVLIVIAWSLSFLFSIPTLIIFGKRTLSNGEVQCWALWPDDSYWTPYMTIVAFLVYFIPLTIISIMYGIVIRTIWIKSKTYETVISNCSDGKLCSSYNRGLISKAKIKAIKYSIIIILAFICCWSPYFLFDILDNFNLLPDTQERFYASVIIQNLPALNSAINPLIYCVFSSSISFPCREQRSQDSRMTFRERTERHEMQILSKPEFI", "assay": "Confirmation Concentration-Response Assay for Antagonists of the Neuropeptide S Receptor: Calcium Signal Transduction, SAR for Probe", "conditions": "CHO-NPSR cells, NPS-induced calcium fluorescence, FDSS; series mostly up to 19.3 µM; activity change, negative = inhibition: at the top concentration", "description": "NIH Chemical Genomics Center [NCGC] NIH Molecular Libraries Probe Production centers Network [MLPCN] MLPCN Grant: X01-DA026210-01 Assay Submitter (PI): Heilig, Markus Alexander NCGC Assay Overview: Neuropeptide S receptor (NPSR), previously known as GPR154, is a recently de-orphanized G protein coupled receptor. Its endogenous ligand is the 20 amino acids peptide Neuropeptide S (NPS). […] NPS and its receptor are found in various tissues. Specifically they are highly expressed in brain areas that have been implicated in modulation of arousal, stress and anxiety. Central administration of NPS in mice produces an unusual profile of activity by inducing wakefulness and arousal, while at the same time suppressing anxiety. Therefore, NPSR may represent a novel drug target for the treatment of sleep and anxiety disorders. To identify NPSR antagonists, we developed a cell-based assay with transfected NPS receptor. NPS can stimulate the production of cAMP as well as release intracellular calcium in Chinese hamster ovary cells stably expressing NPS receptor. This change in intracellular calcium can be detected using a calcium indicator dye on a calcium imaging plate reader system (FDSS).\nNCGC Assay Protocol Summary: A Chinese hamster ovary (CHO) cell line stably expressing the NPS receptor (CHO-NPSR) was obtained from Dr. Heilig lab at NIAAA and maintained in F-12 Kaighn's media (Invitrogen, Carlsbad, CA, 21127) supplemented with 10 % FBS, 100 units/ml penicillin, 100 ug/ml streptomycin and 250 ug/ml geneticin at 37C, 5% CO2 in a humidified atmosphere. Before the assay, aliquots of cells were frozen and stored at -135C. The assay was performed on a FDSS-7000 kinetic plate reader in 1536-well format. For both agonist (1-220s) and antagonist (221-400s) phases, the maximums of kinetic fluorescence responses were converted separately into text files using the instrument's software data export utility. Data for agonist response were normalized to the controls for basal activity (DMSO only) and 100% activation (NPS). […] AC50 values were determined from concentration-response data modeled with the standard Hill equation. NPS 1536-well FDSS assay protocol: (1) Frozen CHO-NPSR cells were thaw, washed once with fresh media and resuspended in F-12 Kaighn's media supplemented with 10 % FBS, 100 units/ml penicillin and 100 ug/ml streptomycin. Cells were plated at 3 ul/well (1200 cells) to black, clear-bottom, tissue-culture treated 1536-well plates, and then cultured at 37C, 5 % CO2 for 16 to 30 hours. (2) Add 3 ul of calcium dye (from High Performance PBX Calcium Assay Kit, BD Biosciences). The calcium dye was prepared according to the manufactory's instruction. (3) Incubation at 37C, 5 % CO2 for 60 to 120 min. (4) Load plates to FDSS-7000. The following steps were performed on FDSS-7000. (5) Record fluorescent background (Ex 480 nm, Em 520-560 nm) for 10 s. (6) Add 23 nl/well of compound in DMSO solution. The final titration for each compound was between 0.6 nM and 46 uM. Record agonist response for 210 s. (7) Add 2 ul of stimulation reagent (1X HBSS buffer, 0.1% BSA, 60 nM NPS). Record antagonist response for 140 s. Keywords: MLSMR, MLPCN, NIH Roadmap, qHTS, NCGC, NPS, Neuropeptide S Antagonists", "values": [{"compound": "CCOC(=O)c1cnc(-n2nc(C)cc2C)nc1NC1CCCC1", "Potency": "2.82 µM (active)"}, {"compound": "CCOC(=O)c1cnc(-n2nc(C)cc2C)nc1Nc1ccc(C)cc1", "activity change, negative = inhibition": "-19.5%"}, {"compound": "COc1cccc(C2c3c(ncn(-c4ccccc4C#N)c3=N)Oc3ccc4ccccc4c32)c1", "note": "(stereo not given)", "Potency": "4.38 µM (active)"}, {"compound": "COc1cccc(C2c3c(ncn(-c4ccncc4)c3=N)Oc3ccc4ccccc4c32)c1", "note": "(stereo not given)", "Potency": "4.38 µM (active)"}, {"compound": "O=P(c1ccccc1)(c1ccccc1)c1cnc2ccccn12", "activity change, negative = inhibition": "-12.3% [at 50.9 µM]"}, {"compound": "Cc1nn(C)cc1/C=N/NC(=S)Nc1ccccc1", "activity change, negative = inhibition": "3.91%"}, {"compound": "CCCCOc1ccc(OCCCN2CCOCC2)cc1", "activity change, negative = inhibition": "2.69%"}, {"compound": "COc1cc(/C=C2\\SC(c3ccc(C)cc3)=NC2=O)cc(OC)c1O", "activity change, negative = inhibition": "7.8%"}, {"compound": "COc1ccc(C2c3c(n(CCc4ccccc4)cnc3=N)Oc3ccc4ccccc4c32)cc1OC", "note": "(stereo not given)", "activity change, negative = inhibition": "-50.4% [at 50.9 µM]"}, {"compound": "COc1cccc(C2c3c(ncn(-c4ccc(C(C)(C)C)cc4)c3=N)Oc3ccc4ccccc4c32)c1", "note": "(stereo not given)", "Potency": "5.52 µM (active)"}, {"compound": "Cc1nnc(NC(=O)c2cccc(S(=O)(=O)N3CCc4ccccc43)c2)s1", "activity change, negative = inhibition": "23.8%"}, {"compound": "O=C(/C=C/c1ccco1)NC(=S)Nc1nc(-c2ccc3ccccc3c2)cs1", "activity change, negative = inhibition": "4.33%"}, {"compound": "COc1cccc(C2c3c(ncn(-c4ccccc4Cl)c3=N)Oc3ccc4ccccc4c32)c1", "note": "(stereo not given)", "Potency": "5.52 µM (active)"}, {"compound": "CCC(C)n1c(=O)c(C(=O)Nc2ccccc2S(N)(=O)=O)c(O)c2ccccc21", "note": "(stereo not given)", "activity change, negative = inhibition": "-2.76%"}, {"compound": "S=C(Nc1ccccc1)Nc1nccs1", "activity change, negative = inhibition": "23.7%"}, {"compound": "COc1cccc(N2CCN(c3ncnc4c3[nH]c3ccc(F)cc34)CC2C)c1", "note": "(stereo not given)", "Potency": "0.631 µM (active)"}, {"compound": "COc1cccc(C2c3c(ncn(-c4ccc(NC(C)=O)cc4)c3=N)Oc3ccc4ccccc4c32)c1", "note": "(stereo not given)", "Potency": "5.52 µM (active)"}, {"compound": "COc1cccc(C2c3c(ncn(-c4ccc(F)cc4)c3=N)Oc3ccc4ccccc4c32)c1", "note": "(stereo not given)", "Potency": "3.48 µM (active)"}, {"compound": "Cc1c(P(=S)(c2ccccc2)c2ccccc2)c2ccccc2n1Cc1ccccc1", "activity change, negative = inhibition": "52.1% [at 50.9 µM]"}, {"compound": "NC(=S)N/N=C/c1ncc(C(F)(F)F)cc1Cl", "activity change, negative = inhibition": "-1.3%"}, {"compound": "Cc1c(P(=S)(c2ccccc2)c2ccccc2)c2ccccc2n1C/C=C/c1ccccc1", "activity change, negative = inhibition": "62.1% [at 50.9 µM]"}, {"compound": "COc1cccc(C2c3c(ncn(-c4ccccc4SC)c3=N)Oc3ccc4ccccc4c32)c1", "note": "(stereo not given)", "Potency": "0.438 µM (active)"}, {"compound": "O=C1OC(c2ccccc2)(c2ccccc2)N2CCN(C(=O)NCc3ccc(F)cc3)CC12", "note": "(stereo not given)", "Potency": "0.139 µM (active)"}, {"compound": "COc1cccc(C2c3c(ncn(-c4ccccn4)c3=N)Oc3ccc4ccccc4c32)c1", "note": "(stereo not given)", "Potency": "5.52 µM (active)"}, {"compound": "COc1cccc(C2c3c(ncn(-c4ccccc4-c4ccccc4)c3=N)Oc3ccc4ccccc4c32)c1", "note": "(stereo not given)", "activity change, negative = inhibition": "-65.7% [at 50.9 µM]"}, {"compound": "Cn1cc(P(=O)(c2ccccc2)c2ccccc2)c2ccccc21", "activity change, negative = inhibition": "-17.3% [at 50.9 µM]"}, {"compound": "COc1ccc(C2c3c(N)nc(CCCc4ccccc4)nc3Oc3ccc4ccccc4c32)cc1OC", "note": "(stereo not given)", "activity change, negative = inhibition": "-53.4% [at 50.9 µM]"}, {"compound": "CCSc1nc2c(c(=O)n1Cc1ccccc1)SC(C)C2", "note": "(stereo not given)", "activity change, negative = inhibition": "-2.84%"}, {"compound": "COc1ccc(C2c3c(n(CCCc4ccccc4)cnc3=N)Oc3ccc4ccccc4c32)cc1OC", "note": "(stereo not given)", "Potency": "5.52 µM (active)"}, {"compound": "Cc1c(C(O)(c2ccccc2)c2ccccc2)[n+]2ccccc2n1C", "activity change, negative = inhibition": "-2.71% [at 50.9 µM]"}, {"compound": "C/C(=N\\NC(=S)NC1CCCCC1)c1c(F)cccc1F", "activity change, negative = inhibition": "-22.3%"}, {"compound": "COc1ccc(-n2cnc3c(c2=N)C(c2cccc(OC)c2)c2c(ccc4ccccc24)O3)cc1", "note": "(stereo not given)", "Potency": "4.38 µM (active)"}, {"compound": "CCCN1C(=O)/C(=C\\C=C2/C=CN(CC)c3ccccc32)SC1=S", "activity change, negative = inhibition": "-24.1%"}, {"compound": "COc1cccc(C2c3c(ncn(-c4ccc(-c5ccccc5)cc4)c3=N)Oc3ccc4ccccc4c32)c1", "note": "(stereo not given)", "activity change, negative = inhibition": "-6.38% [at 50.9 µM]"}, {"compound": "CC(=O)c1sc(-c2ccccc2)cc1NS(=O)(=O)c1ccccc1", "activity change, negative = inhibition": "19.9%"}, {"compound": "COc1cccc(C2c3c(ncn(-c4cccc(OC)c4)c3=N)Oc3ccc4ccccc4c32)c1", "note": "(stereo not given)", "Potency": "5.52 µM (active)"}, {"compound": "COc1cccc(C2c3c(ncn(-c4cccc(C#N)c4)c3=N)Oc3ccc4ccccc4c32)c1", "note": "(stereo not given)", "Potency": "4.38 µM (active)"}, {"compound": "COc1cccc2sc(Nc3nc(-c4ccccn4)cs3)nc12", "Potency": "3.16 µM (active)"}, {"compound": "COc1cccc(C2c3c(ncn(-c4cccnc4)c3=N)Oc3ccc4ccccc4c32)c1", "note": "(stereo not given)", "Potency": "2.76 µM (active)"}, {"compound": "COc1cccc(C2c3c(ncn(-c4ccccc4Br)c3=N)Oc3ccc4ccccc4c32)c1", "note": "(stereo not given)", "Potency": "5.52 µM (active)"}]}]}
